Measurements from PubChem BioAssay (NCATS).
Records with an inconclusive call do not appear. Where a call stands in place of a potency, no number is given. Calls of active or inactive are those of the source. Unless noted, the call rests on the fitted dose curve; in most records, active means well fitted curve in the direction sought with a large enough effect; inconclusive means small, poorly fitted or top-dose-only effect, or another doubt; inactive means no such curve, though single readings can be large; an effect the other way counts as inactive or inconclusive.

Tests used:
[1] = S16 Schwann cell PMP22 intronic element firefly luciferase assay (AID 624032); further: nearly all actives have a fitted effect of over 30% in size; further: potency means the concentration at half of the fitted maximal effect
Outline: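 Luciferase reporter of PMP22 intronic-element expression in stably transfected S16 rat Schwann cells, read by ONE-Glo luminescence after 24 h compound exposure at 37 C. Activity scaled between DMSO (0%) and positive-control PTC124; concentration-effect curves quality-classified.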

[2] = S16 Schwann cell PMP22 intronic element beta-lactamase assay (AID 624044; calls by dose curve; further: nearly all actives have a fitted effect of over 15% in size)
Outline: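 Beta-lactamase reporter under a PMP22 intronic regulatory element in stable S16 rat Schwann cells; 24 h compound exposure. 460 nm blue signal normalized between DMSO (0%) and potassium clavulanate, with 535 nm FRET tracking viability; curves classed by r2 and response.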

3D7 = test: qHTS profiling for inhibitors of Plasmodium falciparum proliferation (AID 504749); further: nearly all actives have a fitted effect of over 60% in size; further: potency means the concentration at half of the fitted maximal effect; details: P. falciparum in erythrocytes, SYBR Green DNA, 72 h; series mostly up to 12.8 µM
Outline: (§1)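 SYBR Green fluorescence of parasite DNA, read after lysis and overnight dark incubation, measured growth over 72 h in erythrocyte culture at 0.3% parasitemia and 2.5% hematocrit. Data normalised to DMSO and 0.29 uM artemisinin, with plate-drift correction.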

ATS95 = test: as above; details: P. falciparum in erythrocytes, SYBR Green DNA, 72 h; series mostly up to 12.8 µM
Outline: as §1

CP192 = test: as above; details: P. falciparum in erythrocytes, SYBR Green DNA, 72 h; series mostly up to 28.7 µM
Outline: as §1

CP194 = test: as above; details: P. falciparum in erythrocytes, SYBR Green DNA, 72 h; series mostly up to 12.8 µM
Outline: as §1

CP203 = test: as above; details: P. falciparum in erythrocytes, SYBR Green DNA, 72 h; series mostly up to 12.8 µM
Outline: as §1

CP215 = test: as above; details: P. falciparum in erythrocytes, SYBR Green DNA, 72 h; series mostly up to 28.7 µM
Outline: as §1

CP260 = test: as above; details: P. falciparum in erythrocytes, SYBR Green DNA, 72 h; series mostly up to 12.8 µM
Outline: as §1

CP266 = test: as above; details: P. falciparum in erythrocytes, SYBR Green DNA, 72 h; series mostly up to 28.7 µM
Outline: as §1

CP297 = test: as above; details: P. falciparum in erythrocytes, SYBR Green DNA, 72 h; series mostly up to 12.8 µM
Outline: as §1

DIV14 = test: as above; details: P. falciparum in erythrocytes, SYBR Green DNA, 72 h; series mostly up to 12.8 µM
Outline: as §1

DIV17 = test: as above; details: P. falciparum in erythrocytes, SYBR Green DNA, 72 h; series mostly up to 12.8 µM
Outline: as §1

GB4 = test: as above; details: P. falciparum in erythrocytes, SYBR Green DNA, 72 h; series mostly up to 12.8 µM
Outline: as §1

PAD = test: as above; details: P. falciparum in erythrocytes, SYBR Green DNA, 72 h; series mostly up to 12.8 µM
Outline: as §1

TAB109 = test: as above; details: P. falciparum in erythrocytes, SYBR Green DNA, 72 h; series mostly up to 12.8 µM
Outline: as §1

W2 = test: as above; details: P. falciparum in erythrocytes, SYBR Green DNA, 72 h; series mostly up to 12.8 µM
Outline: as §1

[3] = biological target: Cytochrome P450 3A4 (Homo sapiens) (UniProt P08684); test: qHTS Assay for Activators of Cytochrome P450 3A4 (AID 885); further: nearly all actives have a fitted effect of over 65% in size
Chain of Cytochrome P450 3A4 (Homo sapiens) (P08684 whole entry, looked up): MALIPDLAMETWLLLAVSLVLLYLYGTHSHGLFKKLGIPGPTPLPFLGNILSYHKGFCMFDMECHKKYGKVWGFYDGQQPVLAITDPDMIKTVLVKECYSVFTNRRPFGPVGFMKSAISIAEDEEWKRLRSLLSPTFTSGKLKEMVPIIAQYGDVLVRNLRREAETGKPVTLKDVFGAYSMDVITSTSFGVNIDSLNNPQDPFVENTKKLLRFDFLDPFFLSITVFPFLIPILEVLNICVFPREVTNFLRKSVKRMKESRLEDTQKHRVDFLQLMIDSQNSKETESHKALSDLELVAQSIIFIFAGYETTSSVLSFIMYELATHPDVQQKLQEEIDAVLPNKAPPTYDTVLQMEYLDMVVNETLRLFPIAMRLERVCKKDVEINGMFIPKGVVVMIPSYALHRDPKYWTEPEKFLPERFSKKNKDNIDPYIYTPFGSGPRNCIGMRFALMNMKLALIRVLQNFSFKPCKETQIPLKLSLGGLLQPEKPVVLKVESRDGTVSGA
Outline: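 Activators are scored by enhanced luminescence from CYP3A4 conversion of luciferin-PPXE (25uM, equal to KM) to luciferin, after 60 min at RT with an NADPH-regenerating system.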

[4] = biological target: Muscarinic acetylcholine receptor M1 (Rattus norvegicus) (UniProt P08482); test: qHTS Assay for Antagonists of Acetylcholine Muscarinic M1 Receptor: Measurement of IP-One Response (AID 944); further: nearly all actives have a fitted effect of over 75% in size; further: potency means the concentration at half of the fitted maximal effect
Chain of Muscarinic acetylcholine receptor M1 (Rattus norvegicus) (P08482 whole entry, looked up): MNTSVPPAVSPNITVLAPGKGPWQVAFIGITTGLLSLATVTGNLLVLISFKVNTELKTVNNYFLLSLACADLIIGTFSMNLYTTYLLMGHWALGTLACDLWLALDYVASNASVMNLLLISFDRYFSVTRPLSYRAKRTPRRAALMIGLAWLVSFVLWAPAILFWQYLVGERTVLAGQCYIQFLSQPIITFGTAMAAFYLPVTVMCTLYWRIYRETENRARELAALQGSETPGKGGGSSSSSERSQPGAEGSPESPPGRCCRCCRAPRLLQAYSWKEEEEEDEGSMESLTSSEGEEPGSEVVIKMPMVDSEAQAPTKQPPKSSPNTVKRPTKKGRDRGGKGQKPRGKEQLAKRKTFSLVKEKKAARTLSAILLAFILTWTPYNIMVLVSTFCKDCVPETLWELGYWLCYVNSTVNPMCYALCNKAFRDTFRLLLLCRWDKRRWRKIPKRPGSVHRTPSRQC
Outline: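 Antagonist mode with rat M1 receptor transfected into CHO cells. Compound is added first for 10 min, carbachol at its EC80 follows for 30 min, and lysis reagents then allow TR-FRET detection of accumulated IP1.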

[5] = qHTS Assay for Identification of Small Molecule Agonists for Thrombopoietin (TPO) Signaling Pathway (AID 917)
Outline: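 Stimulation at the TPO EC50 (26 pM final) was used to detect activators. Ba/F3 mouse cells bearing human TPO receptor and a luciferase reporter under the Glycoprotein IIb promoter were exposed to compounds for 24 hrs at 37 C.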

| SMILES | Potency [1] | outcome [2] | Potency (3D7) | Potency (ATS95) | Potency (CP192) | Potency (CP194) | Potency (CP203) | Potency (CP215) | Potency (CP260) | Potency (CP266) | Potency (CP297) | Potency (DIV14) | Potency (DIV17) | Potency (GB4) | Potency (PAD) | Potency (TAB109) | Potency (W2) | Potency [3] | Potency [4] | outcome [5] |
| --- | --- | --- | --- | --- | --- | --- | --- | --- | --- | --- | --- | --- | --- | --- | --- | --- | --- | --- | --- | --- |
| COc1c(O)cc2c(c1O)[C@@H]1O[C@@H](CO)[C@@H](O)[C@@H](O)[C@@H]1OC2=O | inactive | inactive | inactive | inactive | inactive | inactive | inactive | inactive | inactive | inactive | inactive | inactive | inactive | inactive | inactive | inactive | inactive |  |  |  |
| CC[C@H](NC(C)C)[C@H](O)c1ccc(O)c(O)c1 | 11.4 µM (active) | inactive |  | inactive | inactive | inactive | inactive | inactive |  | inactive | inactive |  |  |  | inactive | inactive |  | inactive | inactive |  |
| OCCN1CCN(CC/C=C2\c3ccccc3Sc3ccc(C(F)(F)F)cc32)CC1 |  |  |  |  |  |  |  |  |  |  |  |  |  |  |  |  |  | inactive | 5.01 µM (active) |  |
| CN(C)CCO[C@](C)(c1ccccc1)c1ccccn1 |  |  |  |  |  |  |  |  |  |  |  |  |  |  |  |  |  |  |  | inactive |
| CCC[C@H]1C(=O)N2C(N(C)C)=Nc3ccc(C)cc3N2C1=O | inactive | inactive | inactive | inactive | inactive | inactive | inactive | inactive | inactive | inactive | inactive | inactive | inactive | inactive | inactive | inactive | inactive |  |  |  |
| O=c1[nH]c(=O)n([C@@H]2C[C@H](O)[C@H](CO)O2)cc1I | 2.45 µM (active) | inactive | inactive | inactive | inactive | inactive | inactive | inactive | inactive | inactive | inactive | inactive | inactive | inactive | inactive | inactive | inactive |  |  |  |
| NC(N)=NC[C@@H]1COC2(CCCCC2)O1 | inactive | inactive | inactive | inactive | inactive | inactive | inactive | inactive | inactive | inactive | inactive | inactive |  | inactive | inactive | inactive | inactive |  |  |  |
| COc1ccccc1OC[C@H](O)COC(N)=O | inactive | inactive | inactive | inactive | inactive | inactive | inactive | inactive | inactive | inactive | inactive | inactive | inactive | inactive | inactive | inactive | inactive |  |  |  |
| CN(C)[C@@H]1C(=O)C(C(N)=O)=C(O)[C@]2(O)C(=O)C3=C(O)c4c(O)ccc(Cl)c4[C@H](O)[C@H]3C[C@@H]12 | inactive | inactive |  |  | inactive | inactive | inactive | inactive |  | inactive | inactive | inactive | inactive |  |  |  | 5.36 µM (active) |  | inactive | inactive |
| C[C@@H](CN(C)C)CN1c2ccccc2CCc2ccccc21 | inactive | inactive | inactive | inactive | inactive |  |  |  | inactive | inactive | inactive |  |  |  | inactive | inactive |  | inactive | 0.126 µM (active) |  |
| C[n+]1ccccc1/C=N\O | inactive | inactive | inactive | inactive | inactive | inactive | inactive | inactive | inactive | inactive | inactive | inactive | inactive | inactive | inactive | inactive | inactive |  |  |  |
| CC(=O)Nc1c(I)c(C(=O)N[C@H]2[C@@H](O)[C@H](O)[C@H](CO)O[C@@H]2O)c(I)c(N(C)C(C)=O)c1I | inactive | inactive | inactive | inactive | inactive | inactive | inactive | inactive | inactive | inactive | inactive | inactive | inactive | inactive | inactive | inactive | inactive |  |  |  |
| CN(C)CC[C@@H](c1ccccc1)c1ccccn1 |  |  |  |  |  |  |  |  |  |  |  |  |  |  |  |  |  |  | 10 µM (active) | inactive |
| CC1=C(C(=O)O)N2C(=O)[C@@H](NC(=O)[C@@H](N)c3ccccc3)[C@@H]2SC1 |  |  |  |  |  |  |  |  |  |  |  |  |  |  |  |  |  |  |  | inactive |
| CC(C)NC[C@H](O)c1cc(O)cc(O)c1 |  |  | inactive | inactive | inactive | inactive | inactive | inactive |  | inactive | inactive | inactive | inactive | inactive | inactive | inactive | inactive |  |  | inactive |
| CCN(CC)CCC[C@H](C)Nc1c2ccc(Cl)cc2nc2ccc(OC)cc12 |  | inactive | 89.1 nM (active) | 631 nM (active) | 478 nM (active) | 1.51 µM (active) | 2.13 µM (active) | 1.69 µM (active) | 501 nM (active) | 1.51 µM (active) | 536 nM (active) | 478 nM (active) | 536 nM (active) | 379 nM (active) | 398 nM (active) | 501 nM (active) | 0.338 µM (active) | inactive |  |  |
| CN1Cc2c(N)cccc2[C@H](c2ccccc2)C1 |  |  |  |  |  |  |  |  |  |  |  |  |  |  |  |  |  | inactive | inactive | inactive |
